# High-throughput results deposited in PubChem by National Center for Advancing Translational Sciences (NCATS).
# Compounds with a hit are over-represented: about 7.4% of the library has one in this group of screens.
# ELG1 genotox: genotoxicity induction in ELG1-luciferase HEK293T cells | HEK293T ELG1-luciferase reporter, luminescence, 16 h | Potency, µM (series often up to 46 µM), for the others: at the top dose activity change, positive = activation, most hits filed as activators | hit rate 1.3% among 330,000; note: % of control where 0% means no effect; nearly all actives have a fitted effect of over 60% in size
#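 DMSO vehicle served as control against compound-treated ELG1-luciferase HEK293T cells; exposure lasted 16 hr at 37 °C and 5% CO2, followed by ONE-Glo luminescence detection after 30 min.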
# FLuc modulator: counter-screen for miR-21 project: firefly luciferase inhibitors or activators. P08659. purified FLuc, Km substrates, luminescence inhibition. Potency, µM (top dose mostly 57.5 µM), without a hit: top-dose activity change, negative = inhibition, hits mostly inhibitors. hit rate 6.9% among 360,000;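 note: plate controls were vehicle for no effect and reference inhibitor for full effect; nearly all actives have a fitted effect of over 55% in size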
# Target sequence (P08659 whole entry, looked up): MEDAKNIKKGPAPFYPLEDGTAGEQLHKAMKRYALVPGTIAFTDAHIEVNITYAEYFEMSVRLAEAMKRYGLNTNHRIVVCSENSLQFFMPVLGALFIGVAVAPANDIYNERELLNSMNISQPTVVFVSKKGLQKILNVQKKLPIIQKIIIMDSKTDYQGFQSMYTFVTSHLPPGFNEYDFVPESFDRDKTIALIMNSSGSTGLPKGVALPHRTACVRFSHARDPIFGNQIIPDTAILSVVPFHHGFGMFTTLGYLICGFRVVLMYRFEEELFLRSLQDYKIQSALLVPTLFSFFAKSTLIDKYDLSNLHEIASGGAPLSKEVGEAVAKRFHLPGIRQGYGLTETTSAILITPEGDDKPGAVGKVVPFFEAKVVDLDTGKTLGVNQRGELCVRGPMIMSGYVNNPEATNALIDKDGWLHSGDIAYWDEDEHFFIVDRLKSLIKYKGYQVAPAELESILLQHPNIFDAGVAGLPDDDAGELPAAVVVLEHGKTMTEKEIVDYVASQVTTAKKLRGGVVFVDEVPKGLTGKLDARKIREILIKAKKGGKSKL
#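 Biochemical qHTS of compounds, final roughly 60 µM downward over six points, against 10 nM purified firefly luciferase using Km concentrations of substrates (10 uM D-luciferin, 10 uM ATP) in Tris acetate pH 7.5 buffer; luminescence output.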
# Rab9 prom act: activators of Rab9 promoter; Huh7 Rab9 promoter-luciferase reporter, luminescence, 24 h; Potency, µM (top dose mostly 9.22 µM), without a hit: at the top dose activation, negative = inhibition, usual class: activators; hit rate 2.8% among 320,000; note: % of control where 0% means no effect; nearly all actives have a fitted effect of over 60% in size
#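 Using Huh7 cells stably transfected with Rab9 promoter–luciferase, compounds were incubated 24 h at 37 °C, 5% CO2; luciferase luminescence was read 10 min after reagent addition.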
# SMN2 splice up: increases expression of the SMN2 splice variant. hit rate 2.8% among 210,000. Potency, µM (highest dose often 46.1 µM), without a hit: at the highest dose activity change, positive = activation, actives largely listed as activators. HEK293 SMN2-luciferase splicing reporter, luminescence, 30-36 h; note: % of control where 0% means no effect; nearly all actives have a fitted effect of over 55% in size
#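 HEK293 cells carry an SMN2 […]–luciferase reporter in which exon 7 inclusion puts luciferase in frame. Cells were plated 10-12 h before compound addition, then incubated 30-36 h at 37C. ONE-Glo luminescence was read; sodium butyrate at 4.5 mM final served as control.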
# NPC1 prom act: NPC1 promoter activation. hit rate 2.4% among 320,000. Potency, µM (series often up to 9.22 µM), for the others: at the highest dose activation, actives largely listed as activators. AID 485313. Huh7 NPC1 promoter luciferase reporter, 24 h; note: % of control where 0% means no effect; nearly all actives have a fitted effect of over 60% in size
#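 Readout is luciferase luminescence, reflecting NPC1 promoter activation in stably transfected Huh7 cells after 24 h compound exposure at 37 °C in reduced-serum medium with 10% FBS.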
# An asterisk follows results filed as active; ? = inconclusive; · = no result given; [ ] = dose if it differs, or a comment. Calls come from the whole dose curve; as a rule, active = well fitted curve in the direction sought with a large enough effect; inconclusive = small, poorly fitted or top-dose-only effect, or another doubt; inactive = no such curve, though single readings can be large; an effect the other way counts as inactive or inconclusive. Potency is the fitted concentration of half-maximal effect.
SMILES,ELG1 genotox,FLuc modulator,Rab9 prom act,SMN2 splice up,NPC1 prom act
O=C(CSc1ncnc2c1cnn2-c1cccc(Cl)c1)NCC1CCCO1 (centres undefined),-14%,-7%,3%,·,-3%
COCCN(CCOC)c1nc(-c2ccc(C)cc2)nc2ccccc12,-4%,13µM*,29%,·,21%
COCCn1c(C)cc(C(=O)COC(=O)c2cncc(Br)c2)c1C,?,7.6µM*,?,-6%,?
N#CCC(=O)Nc1ccc(C(=O)OCC(=O)Nc2ccc3ccccc3c2)cc1,0%,-3%,-1%,·,1%
Cc1nc2c(-c3ccccc3)c[nH]n2c(=O)c1Cc1ccccc1,1%,27µM*,?,-60%,8%
Clc1ccc(COn2c(-c3ccc(Cl)cc3)nc3ccccc32)cc1,-2%,?,4%,-24%,-4%
CCOc1ccc(NC(=O)c2ccc(NS(=O)(=O)c3cccs3)cc2)cc1,-1%,12µM*,-2%,·,-6%
COc1ccccc1NC(=O)Nc1cccc(C(=O)O)c1,1%,12µM*,?,-14%,?
O=C(Nc1nc2ccccc2c(=O)s1)c1ccc(F)cc1Cl,0%,3.8µM*,0%,·,8%
COc1ccccc1NC(=O)c1ccc2c(Cl)c3c(nc2c1)CCCC3,·,7.6µM*,·,1%,·
Cc1ccc(CNC(=O)CSc2ncc(S(=O)(=O)c3ccc(Br)cc3)c(=O)[nH]2)cc1,·,6.7µM*,·,-2%,·
Cc1ccc(NC(=O)c2cccc(C(=O)OC(C)C)n2)c(Br)c1,-1%,?,-3%,13%,-3%
CCOC(=O)C1C(=O)C=C(c2ccc(C)cc2)CC1c1cccc([N+](=O)[O-])c1 (centres undefined),-6%,11µM*,0%,·,-4%
CC(=O)Nc1cccc(-c2nn[nH]n2)c1,0%,-1%,-9%,·,-3%
C=CCn1c(=O)c(C(=O)Nc2ccccc2S(N)(=O)=O)c(O)c2ccccc21,?,?,3.2µM*,·,2.5µM*
COc1cccc(OCc2ccc(Cl)cc2)c1C#N,?,0.54µM*,0.56µM*,·,0.71µM*
COc1ccc(/C=C2\CCC(C3CCCC3)C2=O)cc1OC (centres undefined),?,11µM*,6%,·,?
N#C/C(=C\c1ccc([N+](=O)[O-])cc1)c1ccccn1,?,?,?,·,1.6µM*
CC(C)OC(=O)c1ccc(NC(=O)CSc2nc3ncccc3[nH]2)cc1,1%,17µM*,13%,-19%,1%
CC(C)Oc1ccc(C(=O)Nc2ccc3c(c2)n(C)c(=O)n3C)cc1,23µM*,12µM*,2%,·,0%
Cc1ccc(S(=O)(=O)N2CCN(CCC#N)CC2)cc1,-10%,2%,9%,-18%,-6%
O=S(=O)(c1cccc(-c2nc3n(n2)Cc2ccccc2-3)c1)N1CCCC1,0%,15µM*,20%,-4%,9%
CCc1c(C)nc2[nH]nc(-c3ccccc3)n2c1=O,?,21µM*,9%,·,14%
Cc1nc(-c2ccc(C)c(N3CCN(C(=O)Nc4ccc(Br)cc4)CC3)c2)no1,·,-7%,·,·,·
COc1ccc(-c2noc(-c3ccc(NCC4CCCO4)c([N+](=O)[O-])c3)n2)cc1OC (centres undefined),·,0%,·,·,·
SMILES,ELG1 genotox,FLuc modulator,Rab9 prom act,SMN2 splice up,NPC1 prom act
Cc1noc(C)c1C(=O)Nc1nc(-c2cccs2)cs1,9%,?,?,·,?
Cc1ccc(C(=O)N2CCN(S(=O)(=O)c3cc(Br)ccc3Br)CC2)o1,5%,3%,-1%,·,-5%
Cc1ccc(C)c(NC(=O)CSc2nnc3[nH]c(=O)cc(-c4ccccc4)n23)c1,·,0.95µM*,·,·,·
O=S(=O)(NCc1ccccc1)c1ccc(NC(=S)NCc2ccco2)cc1,-4%,0%,0%,·,-7%
CC(C)(C)SCCNC(=O)/C=C/c1ccccc1,?,19µM*,?,·,?
CCC(=O)Nc1cccc(C2=NOC3(C2)C[C@@H](C(N)=O)N(C(=O)c2cc([N+](=O)[O-])cc([N+](=O)[O-])c2)C3)c1 (some centres undefined),2%,-2%,-6%,·,-3%
O=C(Nc1ccc2nc(SCC(=O)N3CCCC3)sc2c1)c1ccc(F)cc1,·,-3%,·,·,·
Cc1ccc(C)c(NC(=S)N2CCC(NC(=O)c3ccccc3)CC2)c1,-1%,4%,10%,·,-1%
Cc1c(CCC(=O)O)c(=O)oc2cc(OCc3ccccc3F)ccc12,4%,27µM*,1%,·,10%
Cc1cc(C(=O)CN2CC(C)OC(C)C2)c(C)n1-c1ccccc1 (centres undefined),21µM*,?,?,?,?
O=C1CCC(=O)N1c1ccc(-c2nc3ccccc3s2)cc1,?,0.54µM*,0.35µM*,10µM*,0.45µM*
COc1ccc(N2Cc3ccccc3C2)cc1Cl,21µM*,?,?,?,19%
N/C(=N\OC(=O)COc1cc(Cl)c(Cl)cc1Cl)c1ccncc1,18µM*,13µM*,?,14µM*,?
CCCc1ccc(OCc2ccc(C(=O)NN)o2)c(OC)c1,12%,-16%,?,·,2.2µM*
O=C(NCc1csc(-c2ccccc2)n1)c1cc(F)cc2c1OCOC2,19%,19µM*,?,·,?
COc1ccc(-c2csc(NC(=O)c3ccccc3S(C)(=O)=O)n2)cc1,-10%,?,6%,-14%,0%
CC(C)Cc1cc(C(=O)Nc2sc3c(c2C#N)CCC3)no1,0%,?,7%,-6%,1%
CC(=O)Nc1ccc(N2CC(C)(C)C2=O)cc1,0%,-15%,-1%,8%,0%
O=C(O)c1cc(-c2ccc(/C=N/Nc3ccc(Cl)cc3)o2)ccc1Cl,0%,11µM*,3%,0%,14%
Cc1cccc(-c2noc(-c3ccc(Cl)cc3[N+](=O)[O-])n2)c1,?,1.5µM*,2.5µM*,?,0.71µM*
O=S(=O)(Nc1ccc(Cl)cc1)c1cccc2cccnc12,-5%,1%,0%,·,-1%
CCC(=O)Nc1ccc(N2CCN(S(C)(=O)=O)CC2)cc1,2%,-10%,-3%,3%,2%
NNc1nncc2ccccc12,·,·,2.3µM*,13µM*,2.6µM*
O=C(CCl)N1CCN(S(=O)(=O)c2ccc3c(c2)CCC3)CC1,-3%,3%,-48%,·,-42%
CC(=O)N1CCN(S(=O)(=O)c2cccc(C(=O)NNC(=O)Cn3nc(C)cc3C)c2)CC1,0%,7%,-4%,·,-2%
SMILES,ELG1 genotox,FLuc modulator,Rab9 prom act,SMN2 splice up,NPC1 prom act
COc1ccc(-c2noc(-c3ccoc3C)n2)cc1,?,2.4µM*,1.6µM*,·,2.8µM*
CNC(=O)c1oc(-c2ccccc2)nc1C,-4%,0%,-7%,-4%,1%
COc1cccc(C(=O)/C=C/Nc2ccc(NC(C)=O)cc2)c1,?,9.5µM*,4µM*,13µM*,?
C/C(=N\NC(=O)c1ccc(NS(=O)(=O)c2cccs2)cc1)c1ccccc1,-2%,-26%,-5%,4%,0%
CCOC(=O)N1CCN(CC(=O)Nc2ccccc2C(=O)Nc2ccccc2)CC1,-5%,-4%,-5%,·,-5%
O=C(NN=C1CCCCCC1)C(=O)Nc1cccc(Br)c1,17%,6µM*,23%,-2%[1.84 µM],18%
Cc1cc(C(=O)N/N=C/c2c(C)[nH]n(-c3ccccc3)c2=O)n[nH]1,2%,5.4µM*,-2%,·,0%
